The source made the active and inactive calls. How the source made its calls: active means hit-call score of the fitted dose curve at least 0.9, where 1 is the maximum; inactive means score below 0.9.
Key:
[1] = APR_HepG2_CellLoss_72hr: Apredica 72-hour HepG2 Assay for Cell Loss (AID 2282915); conditions: high-content imaging
Summary of the method: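 HepG2 cells were exposed for 72 hr to compounds at 0.39–200 uM (ten concentrations, duplicate) in 0.5% v/v final DMSO. Nuclei were stained with Hoechst 33342 after 3.7% formaldehyde fixation, imaged at 20x, and counted; fits bidirectional versus DMSO.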

[2] = APR_HepG2_MitoMembPot_72hr: Apredica 72-hour HepG2 Assay for Mitochondrial Membrane Potential (AID 2282917); conditions: imaging, actives raise or lower the signal
Summary of the method: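 HepG2 cells exposed 72 h to compounds at 0.39–200 uM (0.5% v/v DMSO, duplicates); MitoTracker Red CMXRos 250 nM loaded 30 min before 3.7% formaldehyde fixation, imaged by HCS fluorescence. Bidirectional fit versus DMSO.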

[3] = APR_HepG2_MitoticArrest_72hr: Apredica 72-hour HepG2 Assay for Mitotic Arrest (AID 2282918); conditions: high-content imaging, actives raise or lower the signal
Summary of the method: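 Mitotic arrest in HepG2 is scored from phospho-histone H3 staining after 72 hr dosing across 0.39–200 uM, with DMSO at 0.5% v/v. Nuclei are identified by Hoechst 33342 and fluorescence intensity is quantified per cell.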

[4] = APR_HepG2_MicrotubuleCSK_72hr: Apredica 72-hour HepG2 Assay for Microtubule CSK Stabilty (AID 2282919); conditions: HepG2 microtubule cytoskeleton, high-content imaging, actives raise or lower the signal
Summary of the method: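 Ten-point dosing (0.39–200 uM, 0.5% DMSO) of HepG2 for 72 hr, with taxol as the cytoskeletal positive control. The cells were formaldehyde-fixed and then stained with alpha-tubulin/Cy5 and Hoechst. Imaging at 20x used a −2 um Z offset for tubulin.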

[5] = APR_HepG2_P-H2AX_24hr: Apredica 24-hour HepG2 Assay for H2AX Phosphorylation (AID 2282920); conditions: high-content imaging, actives raise or lower the signal
Summary of the method: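 Signal comes from a FITC-labeled secondary detecting phospho-histone H2A.x in fixed HepG2 cells, quantified by automated imaging at 20x. Dosing ran 24 hr across 0.39–200 uM with 0.5% v/v DMSO.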

[6] = APR_HepG2_StressKinase_72hr: Apredica 72-hour HepG2 Assay for Stress Kinase (AID 2282921); conditions: HepG2 stress kinase (phospho-c-Jun) imaging, actives raise or lower the signal
Summary of the method: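 Stress kinase signal is phospho-c-Jun immunofluorescence (1:500 primary, Cy3 secondary) in fixed, permeabilized human HepG2 cells imaged at 20x. Exposure lasted 72 hr over ten concentrations from 0.39 to 200 uM, 0.5% DMSO, in duplicate. Bidirectional fit versus DMSO.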

[7] = APR_HepG2_StressKinase_24hr: Apredica 24-hour HepG2 Assay for Stress Kinase (AID 2282922); conditions: HepG2 stress kinase (phospho-c-Jun) imaging, actives raise or lower the signal
Summary of the method: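 After 24 hr compound treatment (up to 200 uM, final DMSO 0.5% v/v), HepG2 cells are fixed and multiplex-labeled; phospho-c-Jun intensity is captured by high-content fluorescence imaging and analyzed relative to DMSO.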

[8] = APR_HepG2_p53Act_72hr: Apredica 72-hour HepG2 Assay for p53 Activation (AID 2282923); conditions: high-content imaging, actives raise or lower the signal;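 further: average cellular p53 protein immunofluorescence intensity in HepG2 cells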
Summary of the method: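 After 72 h with compound (ten points, 0.39 to 200 uM, final DMSO 0.5% v/v), fixed HepG2 cells were labelled with sheep anti-p53 and Hoechst 33342 and imaged; gain or loss versus DMSO scored.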

[9] = APR_HepG2_MitoMass_72hr: Apredica 72-hour HepG2 Assay for Mitochondrial Mass (AID 2282924); conditions: high-content imaging, actives raise or lower the signal;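 further: MitoTracker Red CMXRos stain intensity per cell imaged as mitochondrial mass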
Summary of the method: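 Steps: treat HepG2 72 hr (0.39–200 uM, duplicate wells); load MitoTracker Red CMXRos, 250 nM, 30 min; fix with 3.7% formaldehyde, permeabilise with 0.5% Triton X-100; capture images, nuclei via Hoechst 33342; fit bidirectionally against DMSO.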

[10] = APR_HepG2_P-H2AX_72hr: Apredica 72-hour HepG2 Assay for H2AX Phosphorylation (AID 2282916); conditions: imaging, actives raise or lower the signal;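 further: phospho-histone H2A.x immunostain intensity per cell marking DNA damage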
Summary of the method: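 Phospho-histone H2A.x immunofluorescence, multiplexed with Hoechst and c-Jun, quantified by high-content imaging. Compounds applied to HepG2 for 72 h across ten concentrations (0.39–200 uM, 0.5% DMSO), in duplicate; DMSO baseline.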

Measured: AC50

Cc1ccc(N)cc1N
not listed: [10]
inactive: all other assays above

CCC1(c2ccccc2)C(=O)N=C(O)NC1=O (stereo not drawn)
not listed: [10]
inactive: all other assays above

Nc1ccc(Cl)cc1
inactive: all assays above

c1nc[nH]n1
not listed: [10]
inactive: all other assays above

CCCCN(CCCC)N=O
not listed: [10]
inactive: all other assays above

Nc1ccc2ccccc2c1
active: [9] 69.8 µM
inactive: all other assays above

c1ccc(OP(Oc2ccccc2)Oc2ccccc2)cc1
active: [3] 113 µM
not listed: [10]
inactive: all other assays above

CCOC(=O)c1ccccc1C(=O)OCC
not listed: [10]
inactive: all other assays above

CCN(CC)c1ccccc1
not listed: [10]
inactive: all other assays above

O=P(Oc1ccccc1)(Oc1ccccc1)Oc1ccccc1
active: [1] 63.2 µM | [3] 62 µM | [4] 79.4 µM | [5] 70.9 µM | [8] 68.3 µM
inactive: [2] | [6] | [7] | [9]

CCOc1ccc(C(C)(C)COCc2cccc(Oc3ccccc3)c2)cc1
active: [1] 68.3 µM | [3] 66.6 µM
not listed: [10]
inactive: all other assays above

ClC1=C(Cl)C2(Cl)C3C(Cl)C(Cl)CC3C1(Cl)C2(Cl)Cl (stereo not drawn)
active: [1] 60.9 µM | [2] 27.1 µM | [3] 53.5 µM | [4] 98.6 µM | [5] 72.8 µM | [6] 109 µM | [7] 96.7 µM | [8] 98.4 µM | [9] 136 µM

O=P1(N(CCCl)CCCl)NCCCO1 (stereo not drawn)
not listed: [10]
inactive: all other assays above

CCCN(CCC)c1c([N+](=O)[O-])cc(C(C)C)cc1[N+](=O)[O-]
inactive: [5] | [6] | [7]
active: [1] 43.1 µM | [2] 46.9 µM | [3] 31.6 µM | [4] 41.2 µM | [8] 44.1 µM | [9] 40.9 µM

[N-]=[N+]=[N-]
not listed: [10]
inactive: all other assays above

CC(C)(C)OOC(C)(C)C
not listed: [10]
inactive: all other assays above

Cc1cccc(N)c1
inactive: all assays above

CC(Cc1ccc(OCC(=O)O)cc1)NCC(O)c1csc(C(F)(F)F)n1 (stereo not drawn)
not listed: [10]
inactive: all other assays above

OCC1CO1 (stereo not drawn)
not listed: [10]
inactive: all other assays above

O=[N+]([O-])c1ccccc1
not listed: [10]
inactive: all other assays above
